From the supplement of paper PMC12636033
± gives the standard deviation of the averaged measurements. In all, about 33,000 sequences were measured (“E-score (rank enrichment, -0.5 to 0.5)”: median about -0.0028, highest 2% from about 0.23 on). The entries come from a sample that favours the highest values as a whole.

Each sequence was assayed on 2Sb-muMax20 (muMax20 with two 1,3-bis(methyl)benzene Cys staples, A13C/A17C and Q88C/A92C, C-terminal Lys) (assay: PBM 8-mer E-score (E-score (rank enrichment, -0.5 to 0.5)); higher = stronger preferential binding).
Description: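 Protein binding microarray (universal PBM chip covering all 10-mers in fixed probe flanks) with chemically synthesized human Max(13-93) bHLH-LZ analogs (not full-length Max) bearing noncanonical residues (hArg, Tha, Aib, Nle at 65) and aromatic Cys staples. Read-out per 8-mer (and its reverse complement): E-score (rank-based enrichment, -0.5 to 0.5) and Z-score of median probe intensity.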

| Sequence | PBM 8-mer E-score |
| --- | --- |
| GACCAGCA | 0.0345 ± 0.019 |
| AGCCAACC | 0.106 ± 0.0086 |
| CGATAGAA | 0.0743 ± 0.02 |
| CGGACTCA | -0.147 ± 0.028 |
| CCACCCTC | 0.234 ± 0.036 |
| TCACGTGA | 0.439 ± 0.033 |
| AAGGTAAG | -0.0254 ± 0.00071 |
| AACAATTG | 0.143 ± 0.022 |
| CCCCACAA | 0.264 ± 0.0045 |
| ATGTTAAC | 0.306 ± 0.013 |
| ACAAAATC | 0.0704 ± 0.00074 |
| AAACCGTG | -0.0746 ± 0.026 |
| CACATGTC | -0.0158 ± 0.02 |
| ATGCCGGG | -0.256 ± 0.0027 |
| CAAATTTC | 0.208 ± 0.085 |
| ATTCATTC | 0.249 ± 0.029 |
| CACGTCCC | -0.161 ± 0.028 |
| CGTAGCAA | -0.0306 ± 0.0061 |
| ACATATAC | 0.137 ± 0.0056 |
| CCCGAGAG | -0.255 ± 0.041 |
| AGTGGGGA | 0.3126 ± 0.0004 |
| ATATATGA | 0.203 ± 0.014 |
| AACATTAC | 0.17 ± 0.015 |

| Sequence | PBM 8-mer E-score |
| --- | --- |
| GTTCCCCA | 0.0903 ± 0.0034 |
| CGTATACA | 0.0906 ± 0.018 |
| GTGCATTA | 0.0825 ± 0.077 |
| GGTATAGA | 0.0611 ± 0.0045 |
| AAGGGTTG | 0.0938 ± 0.044 |
| GGACTCAA | -0.0969 ± 0.07 |
| CCCACGCG | 0.221 ± 0.031 |
| CCTGTTAC | 0.274 ± 0.049 |
| GGTCCCGA | -0.305 ± 0.042 |
| GCATAACA | 0.251 ± 0.042 |
| GGGCATCA | 0.0183 ± 0.046 |
| TAAGGCGA | 0.0332 ± 0.024 |
| TCGAAAGA | 0.0439 ± 0.024 |
| CTCCCACA | 0.119 ± 0.064 |
| ACTAATAT | 0.0629 ± 0.074 |
| AATGCATA | 0.155 ± 0.01 |
| CATTGGAC | -0.164 ± 0.097 |
| GTATAATA | 0.226 ± 0.012 |
| GAGCCCGC | -0.24 ± 0.016 |
| CACATTTC | 0.141 ± 0.013 |
| ATGCTTCG | 0.00498 ± 0.0021 |
| GCATCTGA | -0.135 ± 0.0046 |
| GTACCCAA | 0.153 ± 0.0022 |

| Sequence | PBM 8-mer E-score |
| --- | --- |
| TACAAACA | -0.0196 ± 0.043 |
| GGCTCAAA | -0.232 ± 0.0071 |
| CCCAATTA | 0.221 ± 0.021 |
| ACCCATAA | 0.25 ± 0.023 |
| AGTGCTGC | -0.166 ± 0.021 |
| AGGGTTGC | -0.0164 ± 0.024 |
| AGGACAGG | -0.1548 ± 0.00025 |
| AGTAGGGA | 0.0636 ± 0.013 |
| ATAAGAAT | 0.104 ± 0.022 |
| CAAGGAGA | -0.121 ± 0.026 |
| AAGGCTAC | -0.168 ± 0.021 |
| ATAATGTC | 0.238 ± 0.021 |
| ATCAGCCA | -0.0692 ± 0.065 |
| CCGATGCC | -0.029 ± 0.062 |
| ATGCGGGC | -0.00019 ± 0.029 |
| AATAGCAC | 0.0775 ± 0.071 |
| ACCCCGAT | 0.136 ± 0.042 |
| CACATAAA | 0.0814 ± 0.0052 |
| ACGCATAG | -0.0652 ± 0.023 |
| CATGCAAC | 0.247 ± 0.027 |
| CAATTATA | 0.115 ± 0.045 |
| AATATCGT | 0.091 ± 0.0052 |
| AATTAAGA | 0.216 ± 0.038 |

| Sequence | PBM 8-mer E-score |
| --- | --- |
| ACTTTCTC | 0.0106 ± 0.018 |
| CACCTCTG | -0.0833 ± 0.03 |
| CCCACTCC | 0.241 ± 0.017 |
| CACCCAAA | 0.211 ± 0.02 |
| CGCTCGAG | 0.136 ± 0.036 |
| CATATTAA | 0.238 ± 0.062 |
| AATATGAG | -0.034 ± 0.019 |
| ATAGCAAC | 0.031 ± 0.02 |
| CAATTGGA | 0.105 ± 0.079 |
| ACGCGCGT | 0.3355 ± 0.0029 |
| ATAGATAG | 0.204 ± 0.051 |
| AAGCAATT | 0.187 ± 0.017 |
| CTATTATA | 0.0823 ± 0.013 |
| GCCCCGCA | 0.0269 ± 0.056 |
| CTATTCAC | -0.0182 ± 0.015 |
| AACAACAC | 0.2764 ± 0.0019 |
| ACAATAAA | 0.157 ± 0.082 |
| ATATAACC | 0.16 ± 0.041 |
| TCACGGGA | -0.0219 ± 0.047 |
| GATCTTGA | 0.246 ± 0.03 |
| GTATGATA | 0.258 ± 0.026 |
| ATTTTAGA | 0.0196 ± 0.021 |
| CCACCTTC | 0.0963 ± 0.024 |

| Sequence | PBM 8-mer E-score |
| --- | --- |
| AAGTACGC | 0.0498 ± 0.026 |
| ACGTGAGG | 0.0924 ± 0.012 |
| CAACCGGG | -0.22 ± 0.053 |
| ACCTTCAC | 0.016 ± 0.0064 |
| AAACAAAT | 0.262 ± 0.056 |
| ACCCCAAT | 0.344 ± 0.025 |
| AAAAGTAA | 0.0725 ± 0.087 |
| ATAAGTTA | 0.241 ± 0.01 |
| GATGACCC | -0.157 ± 0.019 |
| AGTTAATA | 0.184 ± 0.015 |
| AATACAAG | 0.243 ± 0.066 |
| CGCCCTCC | 0.0189 ± 0.097 |
| AATGCTAT | 0.0731 ± 0.033 |
| CGAATGCC | -0.00354 ± 0.078 |
| GCCGCCAC | -0.229 ± 0.042 |
| AGGGGGTG | -0.116 ± 0.099 |
| TCCCCTCA | 0.247 ± 0.0079 |
| AATGCATT | 0.282 ± 0.018 |
| ATAGGGCG | 0.138 ± 0.0092 |
| GAATTCCA | 0.0438 ± 0.014 |
